# Screens: PubChem, several laboratories
# SENP8 block-1: blocks the human protease SENP8. Q96LD8. purified SENP8, Z-RLRGG-aminoluciferin cleavage, luminescence. inhibition, % at 10 µM. 330,000 compounds, 1.2% hits; in the data active means inhibition above about 50%
# SENP8 block-2: blocks human SENP8 cleavage of Nedd8 substrate | Q96LD8 | recombinant SENP8, Nedd8 substrate fluorescence | inhibition, % at 20 µM | 360,000 compounds, 0.64% hits | AID 602440; in the data active means inhibition mostly above about 40%, no sharp cut-off; inactive means mostly below about 27%
# EBI2 block: EBI2 (human) antagonism. P32249. EBI2 beta-arrestin recruitment, luminescence, 7a,25-OHC stimulated. inhibition, % at 5 µM. 360,000 compounds, 0.81% hits; in the data active means inhibition above about 38%;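 further: enzyme fragment complementation signal reports receptor beta-arrestin coupling in cells; 0% = agonist plus DMSO wells and 100% = wells without agonist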
# AHR activator: human AHR activation. activation, % at 5 µM. AHR-responsive luciferase reporter cells, luminescence. 320,000 compounds, 2.5% hits. P35869; in the data active means activation above about 47%;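 further: 0% = vehicle wells and 100% = reference agonist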
# SENP7 inh: inhibitors of human SENP7 protease | inhibition, % at 5 µM | recombinant SENP7, Z-RLRGG-aminoluciferin luminescence, 40 min | 330,000 compounds, 1.5% hits | Q9BQF6;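 active means inhibition above about 50% at the single test dose, limit read from the data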;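 further: plate controls were DMSO with enzyme for no effect and no enzyme buffer wells for full effect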
# SENP6 block: inhibitors of human SENP6 protease; Recombinant SENP6 catalytic domain, aminoluciferin luminescence; Q9GZR1; 330,000 compounds, 1.8% hits; inhibition, % at 10 µM;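 active means inhibition above about 50% at the single tested dose, limit read from the data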;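 further: plate controls were DMSO wells with enzyme for no effect and DMSO wells lacking enzyme for full effect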
# Target sequence (Q9GZR1 628-1112 limits assumed): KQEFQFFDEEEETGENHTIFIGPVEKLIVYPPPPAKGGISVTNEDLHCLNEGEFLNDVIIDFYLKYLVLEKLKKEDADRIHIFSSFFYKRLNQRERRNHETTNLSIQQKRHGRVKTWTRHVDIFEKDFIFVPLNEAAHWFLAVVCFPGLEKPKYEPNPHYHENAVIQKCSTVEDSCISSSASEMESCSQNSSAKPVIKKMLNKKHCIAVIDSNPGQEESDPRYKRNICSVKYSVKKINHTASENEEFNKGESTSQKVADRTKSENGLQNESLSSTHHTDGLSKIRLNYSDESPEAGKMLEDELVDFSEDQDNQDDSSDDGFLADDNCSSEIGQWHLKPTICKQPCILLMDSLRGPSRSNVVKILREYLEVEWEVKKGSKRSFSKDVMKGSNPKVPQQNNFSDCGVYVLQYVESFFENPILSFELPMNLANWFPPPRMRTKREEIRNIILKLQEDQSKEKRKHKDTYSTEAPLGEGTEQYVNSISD
# Numbers without * were called inactive; i = inactive; . = no result given. Compounds with a hit are over-represented: about 5% of the library has one in this group of screens.
SMILES,SENP8 block-1,SENP8 block-2,EBI2 block,AHR activator,SENP7 inh,SENP6 block
Cc1ccc(C(=O)c2nc(C(=O)NCCO)nc3ccccc23)cc1,0,-15,6,48*,-1,13
O=C(c1ccc(NS(=O)(=O)c2ccccc2)cc1)N1CCOCC1,3,11,-2,0,-10,-18
Cc1cccc(NC(=O)COc2ccc(Br)cc2)n1,-3,14,-4,78*,18,6
Cc1ccc(Nc2nnc(-c3ccccc3N)o2)cc1C,-8,-433,3,40,63*,-3
COc1ccc2cc(C#N)c(SCC(=O)N3CCCC3)nc2c1,3,-255,0,6,-3,-13
O=C(N/N=C/c1ccc(Br)s1)c1c[nH]c2ccccc12,1,-19,8,146*,16,7
Cc1c(C(=O)N2CCC2(C)C(=O)O)oc2ccccc12 (stereo unspecified),.,20,5,.,.,.
CCN(CC)C(=O)Sc1cccc2cccnc12,-6,-15,-3,8,-7,-19
OC(c1ccc(F)c(F)c1)c1nc(-c2ccc3c(c2)OCO3)cs1 (stereo unspecified),.,4,-2,.,.,.
Cc1ccsc1-c1ccnc(-n2cccc2)n1,-4,-64,-1,67*,-3,7
CCNc1nc(Nc2ccc(C)c(Cl)c2)c2cnn(C)c2n1,-18,-78,23,54*,-7,-26
CCOC(=O)N1CCC(N2C(=O)c3ccccc3C2Nc2ccc(S(=O)(=O)N3CCOCC3)cc2)CC1 (stereo unspecified),-5,-4,0,1,-10,-5
CN(C)S(=O)(=O)c1ccc(C(=O)Nc2ccc3c(c2)CCC3)cc1,9,10,56*,3,2,-1
Cc1cccc(-c2noc(CSc3ccccc3)n2)c1,-12,8,15,7,12,25
Oc1ccc(/C=N/NC(=S)NCCN2CCOCC2)c(O)c1,-4,-102,-15,-1,-6,-9
COc1ccc(C(=O)NC(=S)NCc2cccnc2)cc1[N+](=O)[O-],-4,11,-6,76*,4,13
O=C(O)c1ccc(-c2nc(-c3ccccc3)cs2)cc1,92*,-87,4,11,89*,97*
CSc1cccc(NC(=O)CC(C)n2ccnc2)c1 (stereo unspecified),2,1,-9,58*,1,6
CC(=O)c1cc2ccc(O)cc2oc1=O,4,-422,7,0,18,14
COC(=O)CCN1CCC2CC1c1cc(-c3cccc(C)c3)ccc12 (stereo unspecified),.,-2,-4,.,.,.
CCOc1ccc(Cn2ccnc2)cc1[N+](=O)[O-],0,22,-8,64*,9,1
O=c1[nH]c2cc3c(cc2cc1CN(Cc1nnnn1CC1CCCO1)C1CCCCC1)OCO3 (stereo unspecified),9,-493,-13,56*,9,8
N#C/C(=C(/O)c1ccc(F)cc1)c1nc2ccccc2s1,82*,-2,-4,23,51*,87*
CC(NC(=O)c1ccccc1OC(F)F)c1ccc(-n2ccnc2)cc1 (stereo unspecified),7,4,6,71*,-5,7
Cc1ccc(-n2c(Cl)c(Cl)nc(Cl)c2=O)cc1,.,-375,52*,0,.,.
SMILES,SENP8 block-1,SENP8 block-2,EBI2 block,AHR activator,SENP7 inh,SENP6 block
O=C(Nc1nnc(-c2cccs2)o1)c1cccc(Oc2ccccc2)c1,12,1,-2,4,2,18
O=C(CN1c2cccc3cccc(c23)S1(=O)=O)NCCc1ccc(F)cc1,3,i,11,3,-7,7
O=C1CC(NCc2cccs2)C(=O)N1c1ccc(Cl)cc1 (stereo unspecified),-1,13,-15,72*,2,-4
O=C(Nc1ccc(F)cc1)c1cccc(C(=O)Nc2ccc(F)cc2)c1,8,11,-1,51*,5,34
Cn1c2ccccc2c2cc(C(=O)NNS(=O)(=O)c3ccc(F)cc3)sc21,-6,-190,1,77*,-5,-11
O=C(O)c1ccc(N=Nc2c(O)[nH]c3ccc(Br)cc23)cc1,69*,38,-6,14,62*,57*
O=C(Nc1ccnn1C1CCN(C(=O)Cc2cccc(Cl)c2)CC1)C1CC1,-4,8,4,0,-9,-6
COc1cc(NC(=O)c2ccccc2F)c(OC)cc1NC(=O)CN1CCOCC1,-9,-4,-5,51*,3,3
COc1ccc(-c2[nH]ncc2/C=N\NC(=O)c2ccc(Br)o2)cc1OC,0,-114,-12,60*,4,-13
CC1Cc2c([nH]c3ccccc23)C2c3ccccc3CN12 (stereo unspecified),-12,-161,0,57*,-11,-10
CC1=NN(c2ccccc2)C(=O)/C1=C/N(C)C,-4,20,0,0,9,4
NC(=O)c1ccsc1NC(=O)c1cc(=O)c2ccccc2o1,26,6,11,41,65*,41
O=C(c1ccco1)N1CCN(c2ncnc3scc(-c4ccc(F)cc4)c23)CC1,0,28,14,2,-3,-12
CCCc1ccc(C(O)c2ncc(-c3cccc(C)c3)[nH]2)cc1 (stereo unspecified),.,5,7,.,.,.
CCC1(CC)NC(=O)N(CC(=O)OC(C)C(=O)Nc2ccc(NC(C)=O)cc2)C1=O (stereo unspecified),-5,5,-6,0,7,-16
C=C(C)CNC(=S)Nc1cccc2cnccc12,-6,-11,-3,3,-3,-5
COc1ccc(C(=O)c2coc3c2C(=O)C(=O)c2ccccc2-3)cc1,4,83*,8,13,6,30
O=C1CCCCCC(=O)[C@H](O)C[C@H](c2ccccc2)O1,.,1,-1,.,.,.
CC(CC(=O)NCc1ccc(Cl)cc1)c1ccccc1 (stereo unspecified),0,8,3,0,2,12
CCc1ccc(C(O)c2ncc(-c3ccccc3F)[nH]2)cc1 (stereo unspecified),.,6,-1,.,.,.
O=C(NNC(=S)Nc1ccc(Cl)cc1)c1ccccc1,-1,-4,-2,9,12,14
CCOCC(=O)Nc1c(C(=O)Nc2ccccc2OC)oc2ccccc12,-5,-34,19,73*,0,-16
COCCn1nnnc1SCC(=O)Nc1ccc2c(c1)OCO2,-11,4,-3,68*,-6,-7
Cc1[nH]n(-c2ccccc2)c(=O)c1N=Nc1cccc(Cl)c1,-3,22,11,58*,-14,-4
Cc1cc(C)c2nc3sc(C(=O)N4CCOCC4)c(N)c3cc2c1,-7,-67,33,72*,0,-10
COC(=O)N=Nc1c(O)[nH]c2ccc(Br)cc12,-1,37,7,70*,1,-4
Cc1cc(C)nc(/N=C(\NC(=O)C(C)(C)C)Nc2ccc(F)cc2)n1,-8,21,10,4,2,-23
